Results filed as inconclusive are left out. A call without a number means that no potency is given here. The source made the active and inactive calls. Calls come from the whole dose curve; as a rule, active = well fitted inhibition curve with a large enough effect; inconclusive = small, poorly fitted or top-dose-only effect; inactive = flat fitted curve, though single readings scatter. Non-standard residues stand in square brackets, D forms with d. Residues, ends and D or L forms follow the SMILES beside them. *: point of attachment. Nva = CCC[C@H](N)C(=O)O; Cbz = O=C(OCc1ccccc1)*

The source of these data is PubChem BioAssay (NCATS).

The subject of this assay is Zika virus NS2B-NS3 protease. The experiment in a line: Primary screen GU AMC qHTS for Zika virus inhibitors (AID 1347154). Note: nearly all actives have a fitted effect of over 70% in size. The following applies: Zika NS2B-NS3 unlinked protease, AMC fluorogenic substrate; series mostly up to 54.1 µM. In a few lines: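 Fluorogenic AMC-substrate cleavage by noncovalent NS2B-NS3 protease complex (25 nM, pH 8.0 Tris buffer with Tween 20) followed for 15 minutes at room temperature (~20% conversion). Percent inhibition from ex340/em450 signal change, fitted by 4-parameter Hill equation.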
(Quantitative high-throughput screening tests each substance at several concentrations.)
For `COc1ccc(C=Cc2cc(OC)c(OC)c(OC)c2)cc1NC(=O)[C@H](N)CO`, the Potency result is “inactive”.

On to `Cc1ccc([N+](=O)[O-])cc1S(=O)(=O)N(C)N=Cc1cnc2ccc(Br)cn12`, for which the Potency result was “inactive”.

As to `CNC(=O)Nc1ccc(-c2nc(N3CC4CCC(C3)O4)c3cnn(C4CCC5(CC4)OCCO5)c3n2)cc1`, the Potency entry is “inactive”.

On to `Nc1nc2c(c(=O)[nH]1)N(C=O)[C@H](CNc1ccc(C(=O)N[C@@H](CCC(=O)O)C(=O)O)cc1)CN2`, for which the Potency entry was “inactive”.

On to `C[C@H](NCc1ccc2c(c1)nc(NC(=O)c1ccc(-c3cn[nH]c3)s1)n2CCc1ccccc1)C(C)(C)C`, for which the Potency entry is “inactive”.

Turning to `CCC[C@@H](C=O)NC(=O)[C@H](CC(C)C)NC(=O)[C@H](CC(C)C)NC(=O)OCc1ccccc1` (Cbz-Leu-Leu-[Nva]-aldehyde), the Potency entry was “inactive”.

In the case of `COC(=O)[C@@H]1[C@H]2C[C@@H]3c4[nH]c5ccccc5c4CCN3C[C@@H]2CC[C@@H]1O`, the Potency entry was “inactive”.

On to `FC(F)c1nc2ccccc2n1-c1nc(N2CCOCC2)nc(N2CCOCC2)n1`, for which the Potency entry was “inactive”.

On to `Cn1cc(CNCC2CCN(c3ncc(C(=O)NO)cn3)CC2)c2ccccc21`, for which the Potency entry is “inactive”.

With `Oc1ccc(-c2ccc(-c3cc(Nc4cccc(CNC5CC5)c4)n[nH]3)cc2)c(O)c1`, the Potency result is “inactive”.

On to `COc1cc(OC)c(C=CS(=O)(=O)Cc2ccc(OC)c(NCC(=O)O)c2)c(OC)c1`, for which the Potency entry is “inactive”.

With `CNC(=O)c1ccc(Nc2cc(Nc3ccccc3S(=O)(=O)C(C)C)c3cc[nH]c3n2)nc1`, the Potency result was “inactive”.

With `CC(C)C[C@H](NC(=O)[C@@H](NC(=O)c1cccc(-c2ccccc2)n1)[C@@H](C)O)B(O)O`, the Potency entry was “inactive”.
